In PubChem BioAssay:
Activity calls are given as the source filed them. No rule for the calls is given here.

Test: Brca1-Bard1 BiLC signal decrease – luminescence, single concentration, counter-screen for Mdm2/MdmX interaction inhibitor project, confirmation (AID 504668)
Details: Brca1/Bard1 bimolecular luciferase complementation counterscreen, at 8 µM, active compounds read high

Row | Structure (SMILES) | inhibition
1 | Cc1cc(SC#N)cc(C)c1NC(=O)CCl | 33.8% (active)
2 | Cc1cccc(NC(c2ccc(C)s2)c2ccc3ccc(C)nc3c2O)n1 (centres undefined) | 23.7% (active)
3 | O=C(/C=C/c1ccc2ccccc2n1)N1CCN(S(=O)(=O)c2ccc(F)cc2)CC1 | 35.1% (active)
4 | Cc1ccc2cc(CN(CC3CCCO3)C(=S)Nc3ccccc3)c(=O)[nH]c2c1C (centres undefined) | 35.3% (active)
5 | COc1ccc(NS(=O)(=O)c2cc(NC(=O)c3ccc(Cl)cc3)ccc2N2CCOCC2)cc1 | 26.8% (active)
6 | CC(=O)N(C(C)=O)c1ncc2c([nH]c3ccccc32)c1C#N | 33.1% (active)
7 | COc1ccc(C)cc1NC(=O)c1ccccc1NS(=O)(=O)c1ccc(Cl)s1 | 32.4% (active)
8 | O=c1c2cc(Br)ccc2nc(-c2cccc(C(F)(F)F)c2)n1O | 29.9% (active)
9 | COc1ccc(-c2cc(C(=O)N/N=C/c3sccc3C)c3ccccc3n2)c(OC)c1 | 31.4% (active)
10 | CSc1nc2nccc(/C=C\c3ccccc3)n2n1 | 23.7% (active)
11 | O=C(Nc1nc(-c2ccccn2)cs1)c1ccc(Cl)s1 | 24.4% (active)
12 | CC(C)CCNC(=O)C(c1ccncc1)N(Cc1cccs1)C(=O)Cn1nnc(-c2ccc(F)cc2)n1 (centres undefined) | 26.3% (active)
13 | Cc1cccc(/C=N/NC(=O)Cc2ccc(Cl)cc2)c1O | 29.9% (active)
14 | Cc1nnc(-c2ccccc2)c(=O)n1/N=C/c1c(O)ccc2ccccc12 | 30.7% (active)
15 | N=c1c(S(=O)(=O)c2ccc(Cl)cc2)cc2c(=O)n3ccccc3nc2n1CCc1ccccc1 | 24.9% (active)
16 | O=C(NC(Nc1ncc(S(=O)(=O)c2ccc([N+](=O)[O-])cc2)s1)(C(F)(F)F)C(F)(F)F)c1ccc(Cl)cc1 | 29.5% (active)
17 | CCS(=O)(=O)c1nnnn1-c1ccccc1S(C)(=O)=O | 34.3% (active)
18 | C/C(=N\NC(=O)C1CCCN(S(=O)(=O)c2ccccc2)C1)c1ccccn1 (centres undefined) | 35.2% (active)
19 | O=Cc1[nH]c2ccccc2c1N(C(=O)CCl)c1ccc([N+](=O)[O-])cc1 | 25.5% (active)
20 | O=C(Oc1ccnc2cc(Cl)ccc12)N1CCCCCC1 | 30% (active)

Row | Structure (SMILES) | inhibition
21 | Cn1c(=O)c(C#N)c(-c2ccc(F)cc2)c2cc(C(=O)c3cc(Cl)cc(Cl)c3O)cnc21 | 29.6% (active)
22 | COc1ccccc1[C@@]1(C)ON(c2ccccc2C(F)(F)F)C1=O | 31.6% (active)
23 | CC#CC[N+](C)(C)CCCCCCCCCCCC | 29.6% (active)
24 | CCN(C[C@H]1N[C@@](CC)(C(=O)OC)[C@H]2C(=O)N(Cc3ccccc3)C(=O)[C@@H]12)S(=O)(=O)c1ccc(-c2ccccc2)cc1 | 34% (active)
25 | CCOC(=O)c1cnc(-n2nc(C)cc2C)nc1NC1CCCCC1 | 30.1% (active)
26 | O=C1C(=C2SCCCS2)CC/C1=C\c1ccc(F)cc1 | 25.5% (active)
27 | O=C(CCCN1C(=O)/C(=C/c2cccc(Br)c2)SC1=S)Nc1ccccn1 | 31% (active)
28 | CCOC(=O)COc1ccc(/C=C/[N+](=O)[O-])c(OCC(=O)OCC)c1 | 23.7% (active)
29 | CCCCCCCCCCC[N+](C)(C)CC/C=C1/c2ccccc2Sc2ccc(Cl)cc21 | 28.6% (active)
30 | Oc1ccc(N=Nc2ccccc2C(F)(F)F)c2cccnc12 | 23.3% (active)
31 | O=C(NN=C(c1ccccc1)c1ccccn1)c1ccccc1 | 27.4% (active)
32 | O=C(N/N=C\c1c(O)ccc2ccccc12)c1ccc(O)cc1 | 31.7% (active)
33 | Cc1nc2ccccn2c1C(=O)/C=C/c1cccc([N+](=O)[O-])c1 | 27.6% (active)
34 | CN(C)CCN(C(=O)/C=C/c1cccs1)c1nc2c(F)cc(F)cc2s1 | 28.9% (active)
35 | COc1ccc(O)c(/C=N/NC(=O)c2ccc(OCc3cccc(Br)c3)cc2)c1 | 32.8% (active)
36 | Cn1cc(C(=O)N/N=C/c2c(O)ccc3ccccc23)ccc1=O | 27% (active)
37 | CC(C)c1cccc(O)c(=O)c1 | 27.6% (active)
38 | Cc1ccc(-c2csc(NC3OC(=O)c4ccccc43)n2)cc1 (centres undefined) | 23.7% (active)
39 | CN1CCN(Cc2cc(COCc3ccccc3)c3cccnc3c2O)CC1 | 29.5% (active)
